Hits are enriched below; roughly 4.1% of the tested compounds scored in any of these assays.
TIM10 inh – growth inhibitors of isogenic TIM10 control yeast, primary screen, counter-screen for tim10-1 yeast inhibitor project, luminescence, uHTS | AID 463195, 2010 | S. cerevisiae TIM10 strain growth, BacTiter-Glo luminescence, 24 h | inhibition, % at 10 µM | 1.4% of 330,000 active;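 active = inhibition of 40% or more at the single tested concentration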;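 note: wild-type TIM10 isogenic control strain grown at permissive 25 °C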
tim23-1 inh – growth inhibitors of tim23-1 mutant yeast, primary screen, luminescence, uHTS; S. cerevisiae tim23-1 growth, BacTiter-Glo luminescence, 24 h; inhibition, % at 20 µM; 1.3% of 330,000 active;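 active = growth inhibition of the mutant yeast at or above 50%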;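 note: temperature-sensitive mutant grown at 25 °C; plate controls were DMSO-treated mutant yeast for no effect and medium wells lacking yeast for full effect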
tim10-1 inh – growth inhibitors of tim10-1 mutant yeast, primary screen, luminescence, uHTS; 2.2% of 330,000 active; AID 463190, 2010; S. cerevisiae tim10-1 ts strain growth, BacTiter-Glo, 24 h; inhibition, % at 20 µM;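 active = inhibition of at least 40%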;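 note: mutant grown at 25 °C; 0% = DMSO wells with yeast and 100% = wells holding no yeast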
NALP1 inh – NALP1 inflammasome inhibitors in reconstituted yeast, colorimetric, S. cerevisiae, triplicate retest. 0.61% of 280,000 active. inhibition, % at 10 µM. S. cerevisiae NALP1/ASC/caspase-1 growth, X-gal OD620, 72 h. AID 2071, 2009; in the data active = inhibition mostly above about 24%, no sharp cut-off; inactive = mostly below about 32%
NLRP3 yeast inh – NALP3 inflammasome inhibitors in reconstituted yeast, primary screen, luminescence, uHTS; inhibition, % at 10 µM; AID 2825, 2010; 0.39% of 330,000 active; Yeast reconstituted NLRP3/ASC/caspase-1, beta-gal luminescence, 24 h;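 active = inhibition of 50% or more; inactive = inhibition below 50%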;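 note: plate controls were induced DMSO wells for no effect and uninduced yeast grown without galactose for full effect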
PfHsp90 yeast 2 – growth inhibition of PfHsp90-expressing yeast, primary screen, antimalarial PfHsp90 inhibitor project, S. cerevisiae, BacTiter-Glo luminescence, single point, set 2; BacTiter-Glo ATP, 48 h; yeast lacking PDR1 and PDR3 efflux regulators; inhibition, % at 9.4 µM; 0.32% of 310,000 active;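 active = every replicate shows inhibition above about 80%, whatever the replicate mean, limit read from the data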;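 note: 0% = DMSO neutral controls and 100% = 20 µM radicicol positive controls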
tim23-1 conf – tim23-1 mutant yeast growth inhibitors, confirmation, luminescence, single concentration; S. cerevisiae tim23-1 growth, BacTiter-Glo luminescence, 24 h; shares compounds with tim23-1 inh; 83% of 4,400 active; inhibition, % at 20 µM; AID 463218, 2010;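 active = inhibition above about 39% in either of two replicate wells at 20 µM, limit read from the data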;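 note: temperature-sensitive tim23-1 mutant grown at 25 °C; 0% = DMSO wells with yeast and 100% = medium wells without yeast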
* hit, by the source's call; / = not tested or not shown.

SMILES	TIM10 inh	tim23-1 inh	tim10-1 inh	NALP1 inh	NLRP3 yeast inh	PfHsp90 yeast 2	tim23-1 conf
CCCn1c(-c2cccs2)nc2nc3ccccc3nc21	27.8	53.7*	39.1	-16.2	3.7	-28.0	39.8*
COc1cc(CCC(=O)Nc2nnc(-c3cccnc3)s2)cc(OC)c1OC	-1.3	5.4	3.8	5.9	18.2	-1.3	/
Oc1c(Cl)cc(Cl)cc1/C=N/c1nccs1	32.4	69.2*	23.5	25.7	6.4	30.5	53.9*
C#CCOCCOCCOCCNc1nc(N2CCN(C(=O)CCCCCCCCCCNC(=O)[C@H](CO)n3cc(CCCCCN)nn3)CC2)nc(N2CCN(C(=O)CCCCCCCCCCNC(=O)[C@H](CCCN=C(N)N)n3cc(C[C@@H](C)CC)nn3)CC2)n1	20.4	52.3*	33.5	/	15.5	/	49.1*
COc1ccc(NC(=O)c2nn(C34CC5CC(CC(C5)C3)C4)cc2[N+](=O)[O-])cc1	18.2	19.0	4.8	-10.1	11.9	6.3	/
COc1ccc(C2CC(c3ccccc3)=NN2c2ccc(N)cc2)cc1 (stereo not given)	26.5	51.3*	28.0	34.1	21.6	-11.5	41.2*
O=C(NCc1ccccn1)c1cccc(NS(=O)(=O)c2ccc(Br)cc2)c1	8.9	14.8	1.5	/	18.8	10.3	/
Oc1ccccc1-c1cc(-c2ccc3c(c2)OCCO3)n[nH]1	31.1	65.8*	30.9	9.8	33.9	46.9	-2.1
CC(=O)N1c2ccc(S(=O)(=O)N3CCCCC3)cc2CC1C(=O)Nc1ccc(C)cc1 (stereo not given)	4.6	13.5	-2.0	3.6	9.1	9.9	/
Cc1cc(OCC(=O)c2ccc(C(F)(F)F)cc2)n2cnnc2n1	-3.3	96.3*	-11.8	9.9	5.8	1.0	-0.4
O=C(CC(Nc1ccccc1)C(=O)O)c1ccccc1 (stereo not given)	7.8	17.5	16.4	-10.7	10.7	3.0	/
O=c1c2ccc([N+](=O)[O-])cc2ncn1CCOc1ccc(Cl)cc1	39.1	62.2*	6.5	-5.4	15.5	45.2	64.7*
Cc1cc(C)cc(NS(=O)(=O)c2ccc(-c3cnc(C4CC4)o3)cc2)c1	-35.2	28.1	32.2	-1.8	15.5	-3.0	/
O=S(=O)(Nc1ncccc1O)c1ccc(Cl)cc1	7.1	10.9	7.7	2.1	5.9	/	/
CCN1CCC2(CC1)N=C(c1ccc(F)cc1)C(=S)N2C(=O)c1ccc(C(C)(C)C)cc1	12.6	52.8*	8.3	8.7	-11.1	-22.8	-12.8
O=C(CC(=O)c1ccccc1O)c1ccc(F)cc1	34.7	60.9*	20.4	-5.3	19.2	/	57.2*
O=C(NC(=S)NCc1ccccc1)c1ccc2c(c1)OCO2	11.4	50.1*	13.6	28.0	6.4	-5.7	42.7*
CC1(C)CC(n2c(NCCO)nc3c(c2=O)C2(CCCC2)Cc2ccccc2-3)CCO1 (stereo not given)	36.0	51.7*	20.8	14.3	-4.5	-8.9	48.7*
CC(C)N(C(=O)[C@H]1C[C@H](CC(=O)NCCN2CCOCC2)C(=O)N2CCc3c([nH]c4cc(CCC(=O)N(C)C)ccc34)[C@]12C)C(C)C	-6.1	34.7	17.6	/	/	-12.0	/
CCOc1ccccc1NC(=S)NC(=O)c1ccco1	26.5	54.1*	37.8	17.8	-18.6	-14.5	35.2
O=C(N/N=C/c1cccs1)c1cc(-c2cccc3ccccc23)n[nH]1	-5.4	50.6*	-40.2	18.2	22.5	7.7	48.0*
CCOC(=O)CNC(=O)c1sc2ncnc(N3CCc4ccccc4C3)c2c1C	26.8	50.8*	35.3	32.1	-2.7	-4.9	36.5
COc1ccc(-c2ccc(SCC(=O)Nc3nnc(C)s3)nn2)cc1	-4.7	-2.3	-11.4	13.1	12.2	19.1	/
COc1ccc(CN2CCN(C(=O)c3ccccc3C(=O)c3ccccc3)CC2)cc1OC	/	/	/	/	/	-32.8	/
CC(C)(C)C(=O)NC(=S)N1CCc2ccccc21	3.0	2.8	11.9	16.8	-1.1	15.7	/
SMILES	TIM10 inh	tim23-1 inh	tim10-1 inh	NALP1 inh	NLRP3 yeast inh	PfHsp90 yeast 2	tim23-1 conf
Cc1cccnc1Nc1nc(-c2ccc(F)cc2)cs1	36.5	47.1	19.7	2.8	1.1	13.0	/
CCOC(=O)C1(Cc2cccc(OC)c2)CCCN(C(=O)c2cc(C)on2)C1 (stereo not given)	-5.6	16.5	12.8	1.8	10.0	-11.5	/
O=C(NC(=S)NCc1ccccc1)c1ccc(Br)o1	9.4	61.4*	29.2	2.7	36.9	10.7	26.1
CCc1ccc(C2CC(=O)NC(SCC(=O)OC(C)C)=C2C#N)cc1 (stereo not given)	12.4	55.1*	31.9	-5.6	17.8	14.7	57.4*
CN(C)C(=O)c1c(NC(=O)c2ccco2)sc2c1CCCCC2	34.5	59.8*	34.6	-4.5	-6.5	17.2	48.8*
Cc1ccc(C)c(CN2CCC(CNC(=O)Nc3ccc(F)c(Cl)c3)CC2)c1	18.2	12.5	28.8	17.9	17.0	25.7	/
Cc1ccc(-c2nc3c(Cl)cc(Cl)cc3c(=O)n2O)cc1	1.3	53.7*	9.0	17.7	14.0	72.2	53.0*
O=C1NC(Cc2ccccc2)C(=O)Nc2ccc(Br)cc21 (stereo not given)	0.0	4.7	7.9	-18.9	20.0	0.9	/
O=C(NC(=S)NCc1ccc(Cl)cc1)c1ccco1	-4.4	50.6*	13.8	/	21.5	-18.2	45.1*
CCC(=O)NC(c1cccs1)c1cc(Cl)c2cccnc2c1O (stereo not given)	35.4	51.3*	28.2	-9.9	27.1	101.5*	70.1*
CC(=O)NC(=S)Nc1sc2c(c1C#N)CCCCC2	/	/	/	10.9	/	-77.9	/
CCN1CCN(Cc2nnc(-c3ccc(C)cc3)o2)CC1	11.5	1.6	-8.7	10.9	-2.0	5.2	/
CCCC(=O)n1nc(-c2ccco2)nc1SCc1ccccc1	36.2	54.3*	34.8	6.0	-2.1	-6.9	51.8*
O=[N+]([O-])c1cc(S(=O)(=O)N2CCOCC2)ccc1OCc1ccccc1C(F)(F)F	-8.1	21.4	15.0	/	16.5	-2.2	/
O=C(Nc1cccnc1)OC1CCCC1	18.6	15.8	18.9	8.9	-10.9	/	/
O=C(CS(=O)(=O)c1ccccc1Cl)N1CCOCC1	7.4	8.7	5.8	10.6	12.0	5.5	/
O=C(CSc1ccccc1)N/N=C/c1ccccc1O	18.9	52.3*	24.5	16.4	25.3	-19.1	55.2*
O=c1[nH]c(NCCO)nc2c1C1(CCCCC1)Cc1ccccc1-2	17.6	33.9	38.6	4.1	23.6	0.9	/
COc1ccc(CC(=O)N2CCc3ccccc3C2)cc1	6.1	18.4	17.2	13.2	30.3	-9.5	/
